Screening results as filed in PubChem.
DT40 TDP1 no CPT: qHTS for Inhibitors of human tyrosyl-DNA phosphodiesterase 1 (TDP1): qHTS in cells in absence of CPT; DT40 Tdp1-/- hTDP1 cells, no CPT, ATP luminescence, 48 h; Potency, µM (top dose mostly 46.2 µM), for the others: top-dose activity change, negative = growth inhibition, most hits filed as inhibitors; 15% of 420,000 active; further: potency means the concentration at half of the fitted maximal effect; nearly all actives have a fitted effect of over 55% in size
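Growth of hTDP1-complemented DT40 Tdp1-knockout cells is measured by ATP luminescence after at least 48 hr compound exposure at 37 °C, with DMSO substituting for the 20 nM CPT used in the parallel screen.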
TDP1 inh: qHTS Assay for Inhibitors of Tyrosyl-DNA Phosphodiesterase (TDP1); Tyrosyl-DNA phosphodiesterase 1 (Homo sapiens), Q9NUW8; recombinant TDP1, AlphaScreen DNA substrate cleavage; Potency, µM (titrated, usually from 130 µM), without a hit: at the top dose activity change, negative = inhibition, actives largely listed as inhibitors; 0.28% of 350,000 active; further: potency means the concentration at half of the fitted maximal effect; nearly all actives have a fitted effect of over 40% in size
Target sequence (Q9NUW8 whole entry, looked up): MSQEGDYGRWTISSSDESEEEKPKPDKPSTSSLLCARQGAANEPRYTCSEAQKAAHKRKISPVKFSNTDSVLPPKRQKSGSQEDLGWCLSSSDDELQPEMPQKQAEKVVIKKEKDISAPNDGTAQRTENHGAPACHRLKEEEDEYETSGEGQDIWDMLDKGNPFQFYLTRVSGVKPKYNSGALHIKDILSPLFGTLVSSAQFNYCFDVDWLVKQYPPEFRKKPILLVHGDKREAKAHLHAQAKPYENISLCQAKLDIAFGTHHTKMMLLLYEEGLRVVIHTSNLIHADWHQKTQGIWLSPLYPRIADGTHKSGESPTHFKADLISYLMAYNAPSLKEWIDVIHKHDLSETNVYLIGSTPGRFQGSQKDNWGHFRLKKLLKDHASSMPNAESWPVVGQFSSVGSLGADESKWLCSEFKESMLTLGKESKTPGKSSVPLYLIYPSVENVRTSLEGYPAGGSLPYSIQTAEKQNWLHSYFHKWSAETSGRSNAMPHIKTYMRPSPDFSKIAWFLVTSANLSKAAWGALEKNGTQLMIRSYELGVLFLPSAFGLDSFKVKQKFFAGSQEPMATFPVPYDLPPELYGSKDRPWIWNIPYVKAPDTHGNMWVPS
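Here, a 5' biotin and 3' phosphotyrosine-FITC DNA oligonucleotide reports Tdp1 activity: intact substrate bridges AlphaScreen beads, while cleavage leaves a 3' phosphate and drops signal. All incubations at room temperature.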
ELG1 DNA repair: qHTS screen for small molecules that inhibit ELG1-dependent DNA repair in human embryonic kidney (HEK293T) cells expressing luciferase-tagged ELG1; HEK293T ELG1-luciferase reporter, luminescence, 16 h; DNA damage induced by 5-fluorouridine; Potency, µM (titrated, usually from 46.1 µM), for inactives: at the highest dose activity change, negative = inhibition, hits mostly inhibitors; 2.3% of 330,000 active; further: potency means the concentration at half of the fitted maximal effect; nearly all actives have a fitted effect of over 55% in size
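In this reporter screen, reduction of luminescence relative to DMSO vehicle indicated activity. Compounds and 5-fluorouridine were added together to 2,000 cells per well, incubated for 16 hr at 37 °C, then developed with ONE-Glo.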
IL-1B inflam inh: qHTS for Inhibitors of Inflammasome Signaling: IL-1-beta AlphaLISA Primary Screen | THP-1 LPS/ATP IL-1B secretion, AlphaLISA, 16 h; active compounds read low | activity change, % at 57.5 µM | 4.7% of 360,000 active; in the data active means activity change below about -50%; inconclusive means mostly about -30% to -49%
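Secreted IL-1B measured by AlphaLISA bead assay after 16 h compound exposure of THP-1 cells; compounds (final up to 57.5 uM) added 1 h before LPS (250 ng/mL) and ATP (1.25 mM) stimulation; lower signal means less secretion.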
Giardia killer: Small Molecules that selectively kill Giardia lamblia: qHTS; Giardia lamblia trophozoite viability; activity change, % at 7.66 µM, hits read low; 0.15% of 340,000 active; AID 540267, 2011; in the data active means activity change below about -80%; inconclusive means between about -30% and that limit;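 further: parasites exposed to compound for two days anaerobically before the ATP read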
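Compounds were tested on trophozoites seeded at 100 cells/well and held 48 hrs at 37 deg C anaerobically. An ATP-based luminescent kit measured the remaining live cells.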
DT40 TDP1 CPT: qHTS for Inhibitors of human tyrosyl-DNA phosphodiesterase 1 (TDP1): qHTS in cells in presence of CPT; chicken DT40 Tdp1-/-;hTDP1 cells + 20 nM CPT, ATP luminescence, 48 h; 12% of 420,000 active; Potency, µM (doses to about 46.2 µM), for inactives: at the top dose activity change, negative = growth inhibition, hits mostly inhibitors; AID 686979, 2013; further: potency means the concentration at half of the fitted maximal effect; nearly all actives have a fitted effect of over 55% in size
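Cell growth measured by CellTiter-Glo luminescence after a minimum 48 h, 37 C compound exposure with 20 nM CPT in Tdp1-knockout DT40 cells stably expressing hTDP1, seeded 400/well; qHTS titration format.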
Numbers without * were called inactive; ? = inconclusive; . = no result shown; [ ] = remark or other dose. A selection: hits, their analogues and other compounds. The true share with any hit is near 19%. Unless noted, the call rests on the fitted dose curve; in most records, active means well fitted curve in the direction sought with a large enough effect; inconclusive means small, poorly fitted or top-dose-only effect, or another doubt; inactive means no such curve, though single readings can be large; an effect the other way counts as inactive or inconclusive. On the % scale 0 is the no-effect control and ±100 the full control effect.

SMILES | DT40 TDP1 no CPT | TDP1 inh | ELG1 DNA repair | IL-1B inflam inh | Giardia killer | DT40 TDP1 CPT
CCN(CC)CCC(=O)N1c2ccccc2Sc2ccc(NC(=O)OC)cc21 | 0% | 5% | 9% | -79* | 7 | -1%
COc1ccc(C2c3c(n(CCc4ccccc4)cnc3=N)Oc3ccc4ccccc4c32)cc1OC (stereo not given) | . | 1% | . | . | . | .
Oc1ccc(N=Nc2ccc3c(c2)OCCO3)c2ncccc12 | 2.1µM* | 13% | 0% | 115 | 2 | 2.9µM*
CC1CC=CC2C1C(=O)N(Cc1ccccc1)C2c1ccc(/C=C/c2ccccc2)cc1F (stereo not given) | . | 4% | . | . | -29 | .
COc1ccc(CC2C(=O)NC(C)C(=O)N(C)C3Cc4ccc(cc4)Oc4cc(ccc4O)CC(C(=O)NC(C)C(=O)NC(C)C(=O)N2C)N(C)C3=O)cc1 (stereo not given) | 0.16µM* | . | . | -100* | -6 | 0.018µM*
CCOc1ccc(CCNc2nc3ccccc3n3cnnc23)cc1OCC | 18µM* | . | 21µM* | 5 | 11 | ?
COc1ccccc1C(=O)Nc1c(C(=O)N(C)c2ccccc2)sc2nc(C)cc(C)c12 | ? | 1% | . | . | . | ?
COc1ccc(N2CCN(C(=O)c3ccc(NC(=O)c4nsc5ccccc45)cc3)CC2)cc1 | ? | 8% | . | . | . | ?
Cc1cc(C)nc(N2CCCC(C(=O)Nc3cccc(Cl)c3)C2)n1 (stereo not given) | ? | 9% | 2% | 25 | 1 | ?
CCCCNC(=O)c1c(N)n(/N=C/c2ccccn2)c2nc3ccccc3nc12 | . | -6% | -1% | . | . | .
Cn1c(=O)n(C)c2cc(NS(=O)(=O)c3ccc(C(C)(C)C)cc3)c(NCc3ccccc3)cc21 | 23µM* | 4%[12.3 µM] | . | . | . | 21µM*
Cc1nn(C)c(C)c1NC(=O)COc1ccc(F)cc1Br | 13µM* | 0% | ? | 3 | 4 | ?
Cc1ccc(C(=O)N2C(=O)c3cccc(N)c3C2=O)o1 | -3% | 5% | 13% | 8 | 5 | 1%
O=C(Nc1cccc(C(F)(F)F)c1)c1ccc2c(c1)nnn2C1CCCC1 | 8.2µM* | 0% | . | . | . | ?
COc1ccc(-c2csc3nc(-c4ccc(F)cc4)oc(=O)c23)cc1 | -23% | 0%[12.3 µM] | . | . | . | 4%
Cc1ccc(C)c(C2C(C#N)=C(N)Oc3cc(C)oc(=O)c32)c1 (stereo not given) | -3% | 8% | 3% | 7 | -18 | 0%
Clc1ccc(CSc2ncnc3c2ncn3C2CCCCO2)cc1 (stereo not given) | 16µM* | . | . | -26 | 14 | ?
Cn1cc(C(=O)c2ccc(F)cc2)cc1-c1nc2ccccc2n1C | 16µM* | 7% | ? | -29 | -17 | ?
COc1ccc(C2N=C(N)Nc3nc4ccccc4n32)cc1 (stereo not given) | -11% | 7% | . | . | . | -15%
CCOC(=O)c1cccc(NC(=O)N2CC(CC)Oc3ccccc32)c1 (stereo not given) | 16µM* | -3% | . | . | . | ?
CCCCNC(=O)C1CCCN(S(=O)(=O)CCC)C1 (stereo not given) | 3% | 0% | . | . | . | -19%
COC(=O)c1c(NC(=O)/C=C/C(=O)O)sc(C)c1-c1ccc(C)c(C)c1 | ? | 3% | -6% | -95* | -17 | ?
COc1ccc(C(=O)/C=C/c2cn(CN3CCN(C)CC3)c3ccccc23)cc1 | ? | 3% | ? | -68* | -2 | -27%
CCOC(=O)NN1C(=O)c2ccccc2NC1c1ccc(OC)cc1OC (stereo not given) | -5% | 5% | -12% | 10 | -4 | 0%
CCOC(=O)C1=C(Nc2ccccc2)CC(C)(O)C(C(=O)OCC)C1c1ccc(Br)cc1 (stereo not given) | 16µM* | 8% | ? | -27 | 7 | ?
SMILES | DT40 TDP1 no CPT | TDP1 inh | ELG1 DNA repair | IL-1B inflam inh | Giardia killer | DT40 TDP1 CPT
CCn1cnc2cc(NCc3nc4ccccc4n3C)ccc21 | ? | 7% | ? | -6 | -12 | -15%
CS(=O)(=O)N(Cc1ccc(Cl)cc1)c1ccc(C(=O)N2CCN(c3ccccc3)CC2)cc1 | ? | 7% | ? | -51* | 0 | ?
CC1=C(C(=O)N(C(C)C)C(C)C)CC(CC(=O)NCc2cccs2)C(=O)N1Cc1ccc(C(C)(C)C)cc1 (stereo not given) | 23µM* | . | . | -59* | . | ?
O=S(=O)(c1cccc2c(Cl)cccc12)N1CCCNCC1 | 5.8µM* | 9%[56.1 µM] | . | . | . | 9.2µM*
CCOC(=O)[C@]1(C(NC(=O)OC)c2ccccc2)CCCC1=O (stereo not given in full) | . | -2%[21 µM] | . | . | . | .
CC(=O)N1CCSc2ccc(S(=O)(=O)NCCc3ccc(C)cc3)cc21 | 21µM* | 2% | ? | ? | 11 | 23µM*
Cc1ccc2nc(COc3cccc(NC(=O)COc4ccc(F)cc4)c3)cc(=O)n2c1 | -22% | 3% | . | . | . | -16%
CC(C)CC(N)c1csc(Nc2ccc(C(=O)N(C)Cc3ccccc3)cn2)n1 (stereo not given) | 5.8µM* | . | . | -14 | . | 5.2µM*
CCOc1ccccc1N(CC(=O)Nc1ccc(OC)c(OC)c1)S(=O)(=O)c1ccccc1 | ? | 3% | -26% | 10 | 51 | ?
CCCCC(C(=O)NC1CCCC1)N(Cc1ccccc1)C(=O)c1snc(C(N)=O)c1N (stereo not given) | 21µM* | . | -29% | -28 | -24 | ?
Nc1nc2c(ncn2COC(CO)CO)c(=O)[nH]1 | 2.6µM* | -3% | 0% | 3 | 8 | 1.3µM*
CC(=O)N(C)c1ccc(NC(=O)Nc2ccc(Cl)cc2)cc1 | 18µM* | . | . | -25 | 15 | ?
CC(C)(CC(=O)O)CC(=O)N1CCN(c2cc(C(F)(F)F)nc3ccccc23)CC1 | 2% | . | 9% | 9 | -5 | -5%
